This is a sample that favours compounds with a hit; in the whole collection about 3.5% have one here.
TEAD-YAP block: TEAD-YAP interaction inhibition; actives 1.4% (n = 640,000); HEK-TIYL cells, TEAD-Gal4/YAP UAS-luciferase luminescence; AID 1259422; inhibition, % at 9.12 µM; in the data active = inhibition above about 32%;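 note: 0% = median of test compound wells and 100% = reference inhibitor wells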
GPR151 activ: human GPR151 activation; Q8TDV0; PathHunter beta-arrestin GPR151 cells, luminescence; activation, % at 11.2 µM; actives 1% (n = 650,000); in the data active = activation above about 4.9%;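 note: 0% = median of compound wells and 100% = cells with positive control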
Target sequence (Q8TDV0 whole entry, looked up): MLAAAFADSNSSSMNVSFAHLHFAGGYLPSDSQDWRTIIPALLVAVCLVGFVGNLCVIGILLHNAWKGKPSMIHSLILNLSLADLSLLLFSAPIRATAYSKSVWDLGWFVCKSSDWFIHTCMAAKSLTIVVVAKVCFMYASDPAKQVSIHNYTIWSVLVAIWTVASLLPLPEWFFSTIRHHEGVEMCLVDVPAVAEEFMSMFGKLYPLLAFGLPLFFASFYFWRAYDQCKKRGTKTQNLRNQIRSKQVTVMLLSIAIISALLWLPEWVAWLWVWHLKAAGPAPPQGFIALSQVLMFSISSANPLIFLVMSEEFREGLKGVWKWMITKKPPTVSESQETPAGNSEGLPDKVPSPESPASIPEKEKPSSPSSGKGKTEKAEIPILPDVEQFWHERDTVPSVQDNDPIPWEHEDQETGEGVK
MITF inh: inhibitors of human MITF; AlphaScreen MITF homodimerization, bead proximity signal; O75030; actives 0.91% (n = 650,000); inhibition, % at 2.6 µM; in the data active = inhibition above about 50%;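 note: 0% = vehicle wells with protein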
FBW7 act: human FBW7 E3 ligase activation, primary screen | AID 1259310 | actives 0.13% (n = 650,000) | Q969H0 | normalized activity (activation), % at 26.1 µM | AlphaScreen FBW7–phospho-cyclin E peptide binding, activator screen; in the data active = normalized activity above about 1.9%;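 note: purified mutant Fbw7 with reduced substrate affinity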
An asterisk follows results filed as active.

SMILES	TEAD-YAP block	GPR151 activ	MITF inh	FBW7 act
COCCNc1ccc2ncc(-c3ccc(O)cc3)n2n1	58.3*	0.6	-22.0	0.3
Cc1ccc2nc(SCC(=O)Nc3ncc(C)s3)c(C#N)cc2c1	-73.5	0.2	6.9	3.8*
Cc1ccc(C2(C)C(=O)Nc3ccccc32)cc1 (stereo not drawn)	7.9	0.9	0.2	-0.1
NC(=O)c1ccc(-c2nc3ncnc(NC4CCN(Cc5ccccc5)CC4)c3[nH]2)cc1	-0.4	2.1	5.2	0.1
O=c1cc(-c2cccs2)oc2ccc(O)cc12	-12.0	-3.4	7.0	-0.6
CCN(CC)C(=O)C1CCCN(c2nc3ncnc(Nc4ccc(NC(C)=O)cc4)c3[nH]2)C1 (stereo not drawn)	12.1	-0.4	3.1	-0.1
CN(C)c1ccc(/C=C(\NC(=O)c2ccccc2F)C(=O)Nc2ccc(F)c(Cl)c2)cc1	-6.0	0.1	60.5*	0.0
CN1C(=O)/C(=C/c2ccccc2O)NC1=S	15.5	-1.1	1.1	0.5
COc1ccc(CCNC(=O)c2csc(-c3ccc(C(N)=O)cc3)n2)cc1	6.7	0.0	-5.7	-0.1
Cn1c(=O)oc2cc(S(=O)(=O)N3CCc4ccccc43)ccc21	49.5*	0.1	8.9	0.0
Cc1ccc(-c2nc(CSCC(=O)N3CCN(c4ccccn4)CC3)c(C)o2)cc1	39.7*	0.6	-9.7	-0.2
O=C(NC1CCCCCC1)c1ccc2nc(-c3cccs3)c(-c3cccs3)nc2c1	-1.3	0.9	-10.4	-0.1
O=C(NCc1ccccc1)/C(=C\C=C\c1ccccc1)NC(=O)c1ccc([N+](=O)[O-])cc1	55.6*	-1.0	4.1	-0.1
Cc1cc(C(=O)O)ccc1N/C=C/C(=O)c1cccs1	46.5*	-3.9	9.4	-0.1
CS(=O)(=O)c1ccc2c(c1)nc(C(F)(F)F)n2C1CCNCC1	3.0	0.3	2.2	-0.2
COc1ccc(/C=N/Nc2nc3ccccc3s2)cc1	34.1*	0.6	1.1	0.0
CC1Cc2ccccc2N1S(=O)(=O)c1ccc2c(c1)oc(=O)n2C (stereo not drawn)	49.2*	0.7	-3.4	0.2
COc1ccc(S(=O)(=O)Nc2cccnc2)cc1C	16.1	-1.1	-0.2	0.3
COC(=O)c1ccc(NC(=O)CC2C(=O)N(c3cccc(C)c3)C(=O)N2C2CC2)cc1 (stereo not drawn)	4.6	1.6	-23.8	0.3
CC(C)(C)C(=O)Nc1ccc2oc(-c3cncc(Br)c3)nc2c1	34.7*	1.5	7.5	0.3
Nc1cccc(-c2cnc3c(Nc4ccc(Cl)cc4)nccn23)c1	64.6*	-1.1	7.1	0.2
Cc1cc2c(cc1C)n(C1CC(=O)C3OCC1O3)c(=S)n2Cc1ccccc1Cl (stereo not drawn)	48.0*	2.2	13.4	0.1
Cc1cccc(NC(=O)/C(C#N)=C\c2ccco2)c1	-61.7	1.3	8.2	-0.1
O=C(NC1CCCCCCCCCCC1)c1ccc([N+](=O)[O-])cc1Cl	-13.2	1.3	-12.9	-0.1
Oc1c(C(Nc2cccc(Cl)c2)c2ccccn2)ccc2cccnc12 (stereo not drawn)	62.3*	-0.7	45.0	-0.2
SMILES	TEAD-YAP block	GPR151 activ	MITF inh	FBW7 act
Cc1ccccc1C(=O)NC1=NCCS1	-4.7	0.4	4.6	0.1
C=CCN=c1scc(-c2ccco2)n1/N=C/c1ccc(O)c(O)c1O	54.8*	-0.9	2.8	-0.6
NC(=O)c1ccccc1Nc1nc(Nc2ccc(N3CCCC3=O)cc2)ncc1Cl	78.2*	3.4	-5.1	-0.1
O=C1NC(=O)N(c2ccccc2F)C(=O)/C1=C/c1ccc(I)o1	4.7	-0.2	51.7*	-0.1
Cc1nc2ccccn2c1C(=O)NCc1ccc2c(c1)OCO2	6.3	0.0	13.6	0.9
O=C(NCCCn1ccnc1)C1CC12CCN(C(=O)C1(c3ccccc3)CCCCC1)CC2 (stereo not drawn)	38.0*	1.3	11.4	0.1
Cc1ccc(OCC(=O)NC2CCCCC2)cc1C	-17.5	-0.6	-3.6	0.3
CCN(c1ccccc1)c1nc2ccccc2n2c(C)nnc12	12.6	-0.7	4.9	0.3
COc1cccc(C=O)c1OCc1ccccc1C	1.9	-1.6	-5.2	0.2
O=C(N/N=C/c1cc2ccccc2cc1O)c1ccncc1	87.8*	2.7	53.5*	-2.1
Nc1c(C(=O)Nc2ccc(Br)cc2)nnn1Cc1cccc(Cl)c1	6.1	0.2	16.6	0.2
COc1ccc(CCN2C(=O)CC(C(=O)Nc3ccc(F)cc3)SC2=Nc2ccccc2)cc1 (stereo not drawn)	-7.7	-1.2	12.3	0.2
CCC[C@@H]1NC(=O)[C@H]2CN(Cc3ccc(F)c(F)c3)CCN2C1=O	-2.4	-1.0	18.1	0.2
CS(=O)(=O)Nc1ccc(C(=O)Nc2ccc3ccccc3c2)cc1	-35.4	-2.7	0.7	0.1
CCCOc1ccc(NC(=O)CC2C(=O)N(c3ccc(Cl)cc3)C(=S)N2CCCN2CCN(C)CC2)cc1 (stereo not drawn)	-8.0	0.8	5.1	0.1
O=C(N/N=C/C1CC2CCC1C2)c1cccc2ccccc12 (stereo not drawn)	36.6*	0.0	-7.3	-0.1
O=[N+]([O-])c1cc2c(cc1C=Nc1ccc(O)cc1)OCO2	7.0	-2.3	53.3*	0.2
COc1cccc(Cn2ccn(Cc3ccccc3)c(=O)c2=O)c1	-4.4	1.1	12.7	0.7
CN1CCc2cc(C(CNC(=O)Nc3cccc(Cl)c3)N(C)C)ccc21 (stereo not drawn)	48.9*	-1.2	-3.3	-0.2
COc1cc(/C=C2/C(=N)N3OC(C)=CC3=NC2=O)ccc1OCc1ccc2c(c1)OCO2	48.2*	-6.5	12.5	0.0
CC(=O)Nc1ccc(NC(C)=O)c2c1C(=O)c1c(NC(C)=O)ccc(NC(C)=O)c1C2=O	1.1	1.5	82.0*	-0.1
O=C(Nc1ccc(O)cc1)c1ccc([N+](=O)[O-])cc1	55.2*	0.9	11.0	-0.1
COC(=O)Nc1c(Cl)nsc1S(=O)(=O)Cc1ccccc1	14.1	1.2	-0.8	-0.1
Cc1ccccc1-c1nc2cc(NC(=O)C(C)C)ccc2o1	66.0*	1.0	4.3	0.0
Cc1ccc(CN2CCN(CC3CC=CCC3)CC2)cc1 (stereo not drawn)	3.1	-0.1	21.8	0.0
SMILES	TEAD-YAP block	GPR151 activ	MITF inh	FBW7 act
COc1ccc(CCNc2nc3c(c(=O)n(C)c(=O)n3C)n2Cc2ccc(Cl)c(Cl)c2)cc1OC	2.0	-1.5	10.2	0.0
Cc1ccc(S(=O)(=O)Oc2ccccc2/C=N/NC(N)=S)cc1	60.5*	2.8	-7.3	-0.1
O=C(COc1cccc2ccc(N3CCOCC3)nc12)Nc1cccc(F)c1	33.9*	2.6	0.7	0.1
CC(NC1CCN(c2cccc(NC(=O)c3ccncc3)c2)CC1)c1ccc(Cl)cc1 (stereo not drawn)	35.8*	0.1	15.8	-0.1
COCCNC(=O)c1ccc(Cn2c(SCC(=O)c3ccccc3)nc3ccc(Br)cc3c2=O)cc1	-17.4	-0.2	12.2	0.3
COc1ccccc1NC(=O)CSc1nc2cc3c(cc2cc1C#N)OCCO3	62.1*	-0.9	23.0	0.5
CCOC(=O)C1CCN(C(=O)COC(=O)c2cc(O)c(O)c(O)c2)CC1	2.9	0.1	90.0*	0.0
